# Compound activity as filed in PubChem BioAssay.
# D3 antag: antagonists of human D3 dopamine receptor; P35462; D3R cells, DiscoveRx beta-arrestin luminescence, antagonist mode; active compounds read low; max response, negative = inhibition, %; actives 2.5% (n = 360,000); in the data active = max response below about -50%; inconclusive = no clear call, values can overlap the other calls
#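 Cells expressing the human receptor were seeded at 1500 cells/well, incubated overnight at 37 degrees C in 5% CO2, then exposed to library compounds with dopamine controls for 90 minutes at 37 degrees C before luminescent detection.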
# D1 antag: human D1 dopamine receptor antagonism; actives 3.2% (n = 360,000); activity change, negative = inhibition, % at 10 µM; HEK293 TREx D1 cells, calcium flux, dopamine EC80; active compounds read low; P21728; in the data active = activity change below about -30%
# Target sequence (P21728 whole entry, looked up): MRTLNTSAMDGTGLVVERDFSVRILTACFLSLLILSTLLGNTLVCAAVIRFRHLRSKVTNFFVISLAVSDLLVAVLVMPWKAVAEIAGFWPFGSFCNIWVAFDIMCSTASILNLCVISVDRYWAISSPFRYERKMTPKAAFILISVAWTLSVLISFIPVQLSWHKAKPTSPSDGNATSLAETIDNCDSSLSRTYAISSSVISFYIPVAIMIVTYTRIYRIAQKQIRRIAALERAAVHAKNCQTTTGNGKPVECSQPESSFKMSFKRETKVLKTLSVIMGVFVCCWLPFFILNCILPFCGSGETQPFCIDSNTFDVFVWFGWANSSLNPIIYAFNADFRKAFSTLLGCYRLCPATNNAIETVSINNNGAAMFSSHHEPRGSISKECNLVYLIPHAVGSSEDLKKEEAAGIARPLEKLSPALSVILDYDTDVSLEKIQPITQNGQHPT
#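 Compound effects on dopamine-evoked calcium signalling were measured in tetracycline-induced HEK293 Trex D1 cells. Dopamine at EC80 followed a 180 s compound pre-read, and fluorescence was tracked kinetically for 180 s more.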
# D1 ag: agonists of human D1 dopamine receptor. HEK293 T-REx D1 cells, calcium flux, agonist mode. activation, % at 2 µM. actives 1% (n = 360,000); in the data active = activation above about 30%
#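 Inducible HEK293 T-REx D1 cells, force-coupled to calcium signalling, were plated at 4000 cells/well with tetracycline and held overnight at 30 C. After no-wash calcium dye loading, compound-evoked calcium rise over 180 s flagged agonists.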
# DRD3 agonist: D3 dopamine receptor (human) agonism; P35462; D3R DiscoveRx beta-arrestin cells, luminescence, 90 min; max activation, %; actives 0.58% (n = 410,000); in the data active = max activation above about 30%
#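 Agonist mode: compounds and dopamine controls were applied to plated cells for 90 min at 37 degrees C after an overnight attachment at 1500 cells/well. Luminescent read-out followed 30 - 60 minutes at room temperature with DiscoveRx detection reagent.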
# D1 PAM: human D1 dopamine receptor positive modulation. actives 0.036% (n = 360,000). potentiation, % at 10 µM. AID 504651. P21728. HEK293 TREx D1 cells, calcium flux, dopamine EC20 potentiation; in the data active = potentiation above about 30%
# Numbers stand for hits; . = inactive; ? = inconclusive; / = no result shown. The list is not random: actives were taken first. Their share in the collection is about 6%.
SMILES,D3 antag,D1 antag,D1 ag,DRD3 agonist,D1 PAM
CCOc1ccc(-n2c(=O)c3c(C)c(C)sc3n(CC(=O)NCCc3ccccc3)c2=O)cc1,/,.,.,.,.
COc1ccc(CNCc2cc(C)c(OC)cc2C)c(OC)c1,.,.,30,.,.
CCOc1ccccc1NC(=O)c1ccc2c(Cl)c3c(nc2c1)CCC3,/,.,.,.,.
CN(Cc1ccccc1)C(=O)c1ncn(Cc2ccccc2)c1C(=O)N(C)Cc1ccccc1,.,/,.,45,.
CCOC(=O)c1ccccc1NC(=O)CSc1nnc(Cc2cccn2C)n1-c1ccc(C)cc1,.,.,.,39.2,.
COC(=O)c1ccc(OCC2c3cc(OC)c(OC)cc3CCN2C(=O)Cc2ccccc2)cc1 (configuration not stated),/,.,.,.,.
COc1cccc(NC(=O)CN2C(=O)NC3(CCCC3)C2=O)c1,.,.,.,.,.
CC(C)(C)c1ccc(OCCSc2nc(-c3cccs3)nc3cc(=O)[nH]n23)cc1,/,.,.,37,.
O=C(CN1C(=O)c2cccnc2Sc2ccccc21)Nc1cc(F)ccc1F,/,.,.,.,.
COc1ccc(S(=O)(=O)Nc2ccc3oc4c(c3c2)C(=O)CC(C)(C)C4)cc1,/,.,.,.,.
CCn1nc(-c2ccccc2)c(-c2ccccc2)c(C(=O)OCCOC)c1=O,/,.,.,.,.
CCOc1ccc(CCNC(=O)C(C)N2C(=O)CC(C)(C)Sc3ccccc32)cc1 (configuration not stated),.,.,38,.,.
COc1ccc2c(c1)CC/C(=C\C=C\c1ccccc1OC)C2=O,.,.,.,.,.
CCOC(=O)C(CCCOc1cccc(OC)c1)C(=O)OCC,.,-34,.,.,.
COc1ccccc1Cn1c(=S)[nH]c2cc(C(=O)N3CCCC3)ccc2c1=O,.,.,.,.,.
COc1cccc(C=Nc2ccccc2C(=O)Nc2nccs2)c1OC,-73.7,.,.,.,.
CCOC(=O)C1(Cc2ccccc2C)CCCN(C(=O)COC)C1 (configuration not stated),.,.,.,.,.
CN(C)c1ccc(/C=C2\C(=N)N3N=C(CC(=O)N4CCCCC4)SC3=NC2=O)cc1,.,.,36.5,.,.
N#C/C(=C(/O)COc1ccccc1)c1nc2ccccc2s1,.,-42.4,.,.,.
CCOc1ccc(S(=O)(=O)Nc2cc(SCC(=O)O)c(O)c3ccccc23)cc1,-51,.,.,.,.
CC(C)CC(=O)Nc1c2c(nn1-c1cccc(Cl)c1)CS(=O)C2 (configuration not stated),.,-32.7,.,.,.
Cc1c2c(n3c(nc4ccccc43)c1C#N)N(CCN1CCOCC1)CC2,.,-38,.,.,.
CC(=O)Nc1ccc(S(=O)(=O)N2CCN(CCc3ccccc3)CC2)cc1,.,-33.2,.,.,.
COc1cc(CC(=O)OCC(=O)Nc2sccc2C(N)=O)cc(OC)c1OC,.,.,.,32,.
CCCCN(CCCC)c1ccc(C(=O)c2ccccc2C(=O)O)c(O)c1,-81,.,.,.,.
SMILES,D3 antag,D1 antag,D1 ag,DRD3 agonist,D1 PAM
O=C(CCCN1C(=O)S/C(=C\C=C\c2ccccc2)C1=O)Nc1ccc(C(=O)O)cc1,.,.,.,.,.
Cc1cc(C(F)F)n2nc(C(=O)Nc3cccc(C(F)(F)F)c3)nc2n1,?,-40,.,.,.
COc1ccc(CNC(=O)c2ccc3c(c2)N(Cc2ccccc2C)C(=O)c2ccccc2S3=O)cc1 (configuration not stated),/,.,.,.,.
Cn1c(N2CCN(S(=O)(=O)c3ccc(F)cc3)CC2)nc2ccccc21,.,.,.,.,.
CC1CC(=O)Nc2ccccc2S1(=O)=O (configuration not stated),.,-32,.,.,.
Cn1c2ccsc2c2cnn(Cc3ccccc3F)c(=O)c21,/,.,.,/,.
COc1ccc(CN2CCN(CCCc3ccccc3)CC2)c(OC)c1,/,.,.,/,.
FC(F)(F)c1cccc(OCCN2CCN(Cc3ccccc3)CC2)c1,-82,.,.,.,.
COc1ccc(Cl)cc1NC(=O)CN(c1cc(C)cc(C)c1)S(=O)(=O)c1c(C)n[nH]c1C,/,.,.,.,.
Cc1ccc(-n2ncc(C(=O)NC3CCCCC3)c2C2CCN(C(=O)OC(C)(C)C)CC2)cc1,/,.,.,.,.
Cn1c(SCC(=O)NC(=O)NCc2ccco2)nnc1-c1ccccc1,?,.,.,.,.
Cc1ccccc1NC(=O)c1ocnc1C,.,.,.,.,.
C=CCN(CC=C)C(=S)NC(=O)c1ccc(OC)cc1,-69,.,.,.,.
O=[N+]([O-])c1ccc(N/N=C/c2ccc[nH]2)cc1,?,-44,79,.,.
CCCn1c2ccccc2c2cnn(CC(=O)NCCc3ccc(C)cc3)c(=O)c21,/,.,.,.,.
COc1ccc(CNC(=O)C2CCCN(S(=O)(=O)c3ccc4c(ccn4C)c3)C2)c(OC)c1 (configuration not stated),/,.,.,.,.
CC(C)Oc1cccc(C(=O)NC(=S)Nc2ccccc2)c1,.,-35,.,.,.
COc1ccc(C(=O)N2CCC(C(=O)c3ccc(F)cc3)CC2)cc1,.,.,.,.,.
COc1ccc(CC(=O)NCc2nnc(SCC(=O)c3ccc(OC)cc3)n2C)cc1,.,.,.,.,.
CCCCNc1c(-c2ccc(SC(C)CC)cc2)nc2ccc(Cl)cn12 (configuration not stated),.,/,/,.,/
COc1ccc(NC(=O)C2CCCN(S(=O)(=O)c3ccc4[nH]c(=O)ccc4c3)C2)cc1Cl (configuration not stated),/,.,.,.,.
NC(=O)C1(N2CCCCC2)CCN(c2nc(-c3ccc(Br)cc3)cs2)CC1,.,.,.,.,.
CC(=O)Nc1ccc(S(=O)(=O)N2CCN=C2SCc2ccc([N+](=O)[O-])cc2)cc1,.,-65.0,.,.,.
CN(C)[C@@H]1CCC[C@H]1OC(=O)C(c1ccccc1)c1ccccc1,-53,.,.,.,.
O=S(=O)(c1ccc2c(c1)OCCO2)N1CCN(S(=O)(=O)c2c(F)ccc(O)c2F)CC1,/,.,.,/,.
COc1ccc(CCNC(=O)c2ccc(S(=O)(=O)N(C)c3ccccc3)cc2)cc1OC,.,.,.,.,.
COc1cccc(OCc2cc(C(=O)N(C)C3CC(C)(C)NC(C)(C)C3)no2)c1,.,.,.,.,.
CCCCNc1nc(Oc2ccc(=O)n(-c3ccccc3)n2)nc(N(CC)CC)n1,/,.,.,.,.
Cc1cccc(C(=O)Nc2ccc(C(=O)OCc3cc(=O)n4c(C)csc4n3)cc2)c1,/,.,.,.,.
CCN(CC)CCCNC(=S)N1CCN(c2nc3ccccc3n2CC)CC1,?,-34.8,.,.,.
